Sa ugtP lethal – growth inhibition of S. aureus ugtP deletion strain. hit rate 0.54% among 330,000. growth inhibition, % (no concentration beside the values). S. aureus RN4220 ugtP deletion, OD600 growth, 16 h; in the data active = growth inhibition above about 68%;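 also: plate controls were untreated wells for no effect and antibiotic for full effect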
Mtb hypoxia rep – reduces hypoxia-regulated biosensor signal in M. tuberculosis; fluorescence inhibition, % (test concentration not listed); hit rate 0.1% among 300,000; M. tuberculosis hypoxia-regulated fluorescent reporter, fluorescence; in the data active = fluorescence inhibition mostly above about 23%, no sharp cut-off; inactive = mostly below about 17%
Sa RN4220 lethal – kills Staphylococcus aureus RN4220. hit rate 0.33% among 330,000. S. aureus RN4220 growth, OD600, 16 h. inhibition, % (no concentration beside the values); in the data active = inhibition above about 85%;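 also: plate controls were untreated cells for no effect and reference antibiotic for full effect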
* hit, by the source's call; nt = no result given; + = active, no number. This is a sample that favours compounds with a hit; in the whole collection about 0.68% have one here.

SMILES | Sa ugtP lethal | Mtb hypoxia rep | Sa RN4220 lethal
COC1C=CO[C@@]2(C)Oc3c(C)c(O)c4c(O)c(c5c(nc6cc(C)ccn65)c4c3C2=O)NC(=O)C(C)=CC=CC(C)C(O)C(C)C(O)C(C)C(OC(C)=O)C1C (stereo not given in full) | 99* | nt | 99*
CCOC(=O)C1CCN(c2c(C(=O)c3ccccc3)cnc3ccc(CC)cc23)CC1 | 94* | 1 | 39
CC1CN(C(C)CO)C(=O)c2cccc(NC(=O)C3CC3)c2OC1CN(C)Cc1ccc(-c2ccccc2)cc1 (stereo not given) | -15 | 4 | 18
C=CCNC(=S)N1CCN(c2cc3c(cc2F)c(=O)c(C(=O)O)cn3CC)CC1 | 99* | 6 | 98*
Cc1c2ccncc2cc2c1[nH]c1ccccc12 | 22 | 10 | 14
CC(C)(C)c1ccc(C=CC(=O)c2ccc(NC3=NCCCS3)cc2)cc1 | -4 | 3 | -7
C=CC1=C(C(=O)O)N2C(=O)C(NC(=O)Cc3ccccc3)C2SC1 (stereo not given) | 101* | nt | 101*
C=CCCC(Cc1ccc(F)cc1)C(=O)OCC1CCCN1C(=O)C(CC=C)CC(=O)N(CCO)Cc1ccccc1 (stereo not given) | 7 | 4 | 0
C#CCOCCOCCOCCNc1nc(N2CCN(C(=O)C(CCC(=O)O)n3cc(C(N)Cc4ccc(O)cc4)nn3)CC2)nc(N2CCN(C(=O)C(Cc3ccc(O)cc3)n3cc(C(N)CC(C)C)nn3)CC2)n1 (stereo not given) | 5 | 1 | 6
Cc1ccc(SCC(O)=C(C#N)c2nc3ccccc3s2)cc1 | 92* | 6 | 97*
COCc1cc(C=NNC(=O)COc2ccccc2)ccc1OC | 2 | 1 | 3
Cc1c(C(=O)O)c(O)cc2c1C(=O)c1c(O)c(C3OC(CO)C(O)C(O)C3O)c(O)c(O)c1C2=O (stereo not given) | 3 | 21 | 2
COc1cc(C=NNC(=O)c2sc3ccccc3c2Cl)ccc1OC(=O)c1ccc([N+](=O)[O-])cc1 | -1 | 7 | 0
N=c1oc2ccccc2cc1C(=O)NN=Cc1ccccc1 | 4 | nt | 0
COc1ccc(Br)cc1CNC(=O)Nc1cccs1 | 87* | -16 | 91*
Fc1cccc(CON=Cc2c(-c3ccccc3)nc3ccc(Cl)cn23)c1 | 8 | 38* | -4
COc1cc(OC)c(OC)cc1C=NNC(=O)c1cnccn1 | 7 | 3 | 7
Clc1ccccc1NN=Cc1ccc2c(c1)OCO2 | -1 | -7 | -6
CC(C)(C)OC(=O)NCCCCC(C(=O)NCCCCCCCCCCC(=O)N1CCN(C(=O)OC(C)(C)C)CC1)n1cc(CCCC(=O)O)nn1 (stereo not given) | 3 | 2 | 7
Cc1ccc(-c2n[nH]c(=S)n2N=Cc2ccncc2)cc1 | 0 | 9 | 7
O=C(NC(NC(=S)Nc1cccc(Cl)c1)C(Cl)(Cl)Cl)OCc1ccccc1 (stereo not given) | 96* | -3 | 90*
C=CCOC(=O)C(=Cc1cccc2ccccc12)NC(=O)c1ccccc1 | 2 | 4 | 10
COc1cccc(CNS(=O)(=O)C=Cc2ccc(OC)c(OC)c2)c1 | 4 | 2 | 7
Cc1cc(C)nc(SCc2ccc(C(=O)NN=C3CCCC(=O)C3)cc2)n1 | 0 | 5 | 1
CC1CN(C(C)CO)C(=O)c2cc(NC(=O)CCCCCC(=O)Nc3ccccc3N)ccc2OC1CN(C)Cc1ccccc1 (stereo not given) | 0 | -4 | 3
SMILES | Sa ugtP lethal | Mtb hypoxia rep | Sa RN4220 lethal
O=C(c1cnn2c(C(F)(F)F)cc(-c3ccccc3)nc12)N1CCCCC1c1cccnc1 (stereo not given) | -1 | -11 | -2
CC(NC(=O)c1nc[nH]c1C(=O)NC(CCCCN)C(=O)OC(C)(C)C)C(=O)OCc1ccccc1 (stereo not given) | 2 | -5 | 2
NCC(Cc1ccccc1)NCCc1cc(C(F)(F)F)cc(C(F)(F)F)c1 (stereo not given) | 3 | 21 | -3
CC(=NNC(=S)NCCc1ccccc1)c1ccc(Cl)cc1Cl | 90* | 12 | 1
COC(=O)C1=C(c2ccc(OC)c(OC)c2)CC2CCC1N2C(=O)NCCCOC(C)C (stereo not given) | -10 | 2 | 4
C(=Cn1nnc2ccccc21)c1ccccn1 | 4 | 13 | 10
CC1CN(C(C)CO)C(=O)c2cc(NS(=O)(=O)c3ccccc3)ccc2OC1CN(C)S(=O)(=O)c1cccs1 (stereo not given) | 3 | -4 | 3
COc1cccc(-c2c(-c3cc(OC)cc(OC)c3)n(C)c3ccc(-c4cnc(N5CCOCC5)nc4)cc23)c1 | -10 | 45* | 4
CC(=NNC(=O)C(=O)Nc1c(C)n(C)n(-c2ccccc2)c1=O)c1ccncc1 | 2 | 13 | 3
COc1cccc(-c2nnc(NC(=O)c3ccc(Cl)s3)o2)c1 | 100* | 3 | 100*
CCC(=O)NC(c1cccs1)c1cc([N+](=O)[O-])c2cccnc2c1O (stereo not given) | 98* | 3 | 96*
O=C(NN=Cc1cc(O)ccc1[N+](=O)[O-])c1ccc2c(c1)OCCO2 | 15 | 0 | 9
Cc1ccc(-n2nnnc2C(Cl)(Cl)c2nnnn2-c2ccc(C)cc2)cc1 | 100* | 10 | 100*
CC(C)=CCc1c(O)cc2c(=O)c3ccc(O)cc3oc2c1O | 35 | nt | -3
CC(CC(=O)Nc1ccc2ccccc2c1)=NNC(=O)c1cnccn1 | -7 | -12 | 3
[N-]=[N+]=NCC(Cc1ccccc1)N1CCC(O)CCC1=O (stereo not given) | -2 | -3 | 2
CC1=CC(C)[C@@H]2COC(c3ccc(O)cc3)C1C2C (stereo not given in full) | 17 | -8 | 10
COc1ccc2sc(-c3ccc(N(C)C)cc3)c(C#Cc3cncn3C)c2c1 | 82* | 23 | 78
COc1cc2ccccc2cc1C(=O)NN=Cc1ccc2c(c1)OCO2 | 2 | 1 | 0
COc1ccc2nc(C)cc(NN=Cc3cccc(OC)c3O)c2c1 | -8 | nt | 21
CCOC(=O)C1=C(C)N=C2c3ccccc3C(=O)C2C1c1ccc(Cl)cc1 (stereo not given) | 46 | 2 | 88*
CCN1C(=O)C2C(c3ccc(-c4ccccc4)cc3)N[C@@](Cc3ccccc3)(C(=O)OC)C2C1=O (stereo not given in full) | -26 | 5 | 3
COc1c(N2CCN(C(=S)NCc3ccccc3)C(C)C2)c(F)cc2c(=O)c(C(=O)O)cn(C3CC3)c12 (stereo not given) | 100* | nt | 100*
CN(C)c1cc(Nc2ccc(O)cc2)c([N+](=O)[O-])c2nonc12 | 11 | 11 | 6
Cc1ccc(S(=O)(=O)N2C(c3ccc(C(C)C)cc3)CC=C(C(=O)O)C2c2ccccc2F)cc1 (stereo not given) | 5 | 7 | 14
SMILES | Sa ugtP lethal | Mtb hypoxia rep | Sa RN4220 lethal
CSc1nc2c(cc1C#N)CCC2 | 9 | 17 | 5
CCC(=O)N1CCN(c2ccc(NC(=O)c3ccc([N+](=O)[O-])o3)cc2Cl)CC1 | 91* | nt | 99*
O=C1c2ccccc2C(=O)c2c1ccc1c(=O)n(-c3ccccc3)[nH]c21 | 58 | 2 | 74
CCOC(=O)c1sc(NC(=O)Nc2cccc(Cl)c2)cc1C | 88* | -3 | 92*
Cc1ccc(S(=O)(=O)Nc2nc3ccc(S(C)(=O)=O)cc3s2)cc1 | 1 | 2 | 5
CCCn1nnc(NC(=S)NC(=O)c2ccccc2OC)n1 | 3 | 33* | 28
CCc1nc(SCC(=O)Nc2ccc3c(c2)OCCO3)c2oc3ccccc3c2n1 | 6 | nt | 5
O=C(NC(NC(=S)Nc1cccc(C(=O)O)c1)C(Cl)(Cl)Cl)OCc1ccccc1 (stereo not given) | 9 | 4 | 3
Clc1cccc(OCCCn2ccnc2)c1 | 2 | nt | 5
COc1ccc(-c2cc(C(F)(F)F)nc(N3CCCCCC3)n2)cc1 | 95* | 14 | -4
NS(=O)(=O)c1ccc(NC(=S)NC(=O)/C=C/c2cccs2)cc1 | + | 0 | 83
